Results taken from PubChem BioAssay (NCATS).
Several values for one entry are separate records, joined by “and”; a condition that tells them apart may be missing. Equal values may be shown once. Inconclusive results are not listed. A call without a number means that no potency is given here. A number with no mark means an inactive call. Activity calls are given as the source filed them. The call rests on the fitted dose curve; in most records, active means well fitted curve in the direction sought with a large enough effect; inconclusive means small, poorly fitted or top-dose-only effect, or another doubt; inactive means no such curve, though single readings can be large; an effect the other way counts as inactive or inconclusive.

Legend:
[1] = system: KB-3-1; experiment: Cytotoxic Profiling of Annotated Libraries Using Quantitative High-Throughput Screening (AID 1296008); conditions: Five cell lines viability, CellTiter-Glo ATP luminescence, 48-72 h; max response: active compounds read low; further: nearly all actives have a fitted effect of over 60% in size
Summary of the method: (§1)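 Cytotoxicity was measured as CellTiter-Glo ATP luminescence, read after 10 min at room temperature. Compound treatment of the cells lasted 48 or 72 hr at 37 degrees Celsius in a qHTS format.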

[2] = system: NIH3T3; experiment: as above; conditions: Five cell lines viability, CellTiter-Glo ATP luminescence, 48-72 h; max response: active compounds read low
Summary of the method: as §1

[3] = system: MCC-13; experiment: qHTS assay to identify novel small-molecules to repurpose for Merkel cell carcinoma treatment (AID 1296009); conditions: MCC and control cell lines, CellTiter-Glo viability, 72 h; series mostly up to 46 µM; further: nearly all actives have a fitted effect of over 60% in size
Summary of the method: (§2)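 Cell viability measured by CellTiter-Glo following 72 hr compound treatment at 37 degree celsius, with NPC and MIPE libraries tested in 8- and 11-point concentration series.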

[4] = system: MCC-26; experiment: as above; conditions: MCC and control cell lines, CellTiter-Glo viability, 72 h; series mostly up to 46 µM
Summary of the method: as §2

[5] = system: MKL-1; experiment: as above; conditions: MCC and control cell lines, CellTiter-Glo viability, 72 h; series mostly up to 46 µM
Summary of the method: as §2

[6] = system: MKL-2; experiment: as above; conditions: MCC and control cell lines, CellTiter-Glo viability, 72 h; series mostly up to 46 µM
Summary of the method: as §2

[7] = system: UISO; experiment: as above; conditions: MCC and control cell lines, CellTiter-Glo viability, 72 h; series mostly up to 46 µM
Summary of the method: as §2

[8] = system: WaGa; experiment: as above; conditions: MCC and control cell lines, CellTiter-Glo viability, 72 h; series mostly up to 46 µM
Summary of the method: as §2

[9] = system: CAOV3; experiment: Primary qHTS to identify gynecologic anti-cancer compounds using libraries of approved drugs and bioactive compounds (AID 1345084); conditions: Gynecologic cancer cell panel viability, ATPlite luminescence, 48 h; series mostly up to 57.5 µM; further: nearly all actives have a fitted effect of over 55% in size; further: potency means the concentration at half of the fitted maximal effect
Summary of the method: (§3)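 ATP-based viability (ATPlite), 1,000 cells/well, 16 h pre-incubation, 48 h compound at 37 C, 5% CO2, 15 min RT before read.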

[10] = system: CASKI; experiment: as above; conditions: Gynecologic cancer cell panel viability, ATPlite luminescence, 48 h; series mostly up to 57.5 µM
Summary of the method: as §3

[11] = system: Es-2; experiment: as above; conditions: Gynecologic cancer cell panel viability, ATPlite luminescence, 48 h; series mostly up to 57.5 µM
Summary of the method: as §3

[12] = system: HeLa; experiment: as above; conditions: Gynecologic cancer cell panel viability, ATPlite luminescence, 48 h; series mostly up to 57.5 µM
Summary of the method: as §3

[13] = system: Hek293T; experiment: as above; conditions: Gynecologic cancer cell panel viability, ATPlite luminescence, 48 h, control line for the selectivity index; series mostly up to 57.5 µM
Summary of the method: as §3

[14] = system: JEG-3; experiment: as above; conditions: Gynecologic cancer cell panel viability, ATPlite luminescence, 48 h; series mostly up to 57.5 µM
Summary of the method: as §3

[15] = system: NIH3T3; experiment: qHTS assay to identify novel small-molecules to repurpose for Merkel cell carcinoma treatment (AID 1296009); conditions: MCC and control cell lines, CellTiter-Glo viability, 72 h; at 44.8 µM (top of the series) unless noted; further: nearly all actives have a fitted effect of over 60% in size
Summary of the method: as §2

[16] = system: C33A; experiment: Primary qHTS to identify gynecologic anti-cancer compounds using libraries of approved drugs and bioactive compounds (AID 1345084); conditions: Gynecologic cancer cell panel viability, ATPlite luminescence, 48 h; series mostly up to 57.5 µM; further: nearly all actives have a fitted effect of over 55% in size; further: potency means the concentration at half of the fitted maximal effect
Summary of the method: as §3

[17] = system: OV90; experiment: as above; conditions: Gynecologic cancer cell panel viability, ATPlite luminescence, 48 h; series mostly up to 57.5 µM
Summary of the method: as §3

SMILES | max response [1] | max response [2] | outcome [3] | Potency [4] | Potency [5] | Potency [6] | Potency [7] | Potency [8] | outcome [9] | outcome [10] | Potency [11] | Potency [12] | outcome [13] | outcome [14] | outcome [2] | outcome [15] | Potency [16] | Potency [17]
COc1cc(CC(C)N)cc(OC)c1OC (stereo unspecified) | -7.25% | -5.38% | inactive | inactive | inactive | inactive | inactive | inactive | inactive | inactive | 15.8 µM (active) | 1.58 µM (active) | inactive | inactive | – | – | – | –
CC(C)NC(C)C | 13.4% | – | inactive | – | inactive | inactive | inactive | inactive | inactive | inactive | inactive | inactive | inactive | inactive | inactive | inactive | inactive | inactive
CN(C)CCc1c[nH]c2cccc(OP(=O)(O)O)c12 | -1.8% | -11.6% | inactive | – | inactive | inactive | inactive | inactive | inactive | inactive | inactive | inactive | inactive | inactive | – | – | inactive | inactive
CCC1(CC)C(=O)C=CNC1=O | -0.338% | 1.41% | inactive | inactive | inactive | inactive | inactive | inactive | inactive | inactive | inactive | inactive | inactive | inactive | – | – | inactive | inactive
CN1C(=O)COc2c(C(=O)NC3CN4CCC3CC4)cc(Cl)cc21 (stereo unspecified) | 2.45% | -0.6% and 1.75% | inactive | inactive | inactive | inactive | inactive | inactive | inactive | inactive | inactive | inactive | inactive | inactive | – | – | inactive | inactive
Nc1nc(N)nc(NC2CC2)n1 | 8.79% | -2.48% | inactive | – | inactive | inactive | inactive | inactive | inactive | inactive | inactive | inactive | inactive | inactive | – | – | inactive | inactive
NC(=O)CS(=O)C(c1ccccc1)c1ccccc1 (stereo unspecified) | 3.03% | -4.5% | inactive | inactive | inactive | inactive | inactive | inactive | inactive | inactive | inactive | inactive | inactive | inactive | – | – | inactive | –
C=CCC1([C@H](C)CCC)C(=O)NC(=O)NC1=O | -1.57% | -4.37% | inactive | inactive | inactive | inactive | inactive | inactive | inactive | inactive | inactive | inactive | inactive | inactive | – | – | inactive | inactive
CCCCC/C=C\C/C=C\C/C=C\C/C=C\CCCC(=O)NCC(=O)O | -17.5% | – | inactive | – | inactive | – | inactive | inactive | inactive | inactive | inactive | inactive | inactive | inactive | inactive | inactive | inactive | inactive
c1ccc2c(c1)sc1ccccc12 | -1.3% | – | inactive | – | inactive | inactive | inactive | inactive | inactive | inactive | inactive | inactive | inactive | inactive | inactive | inactive | inactive | inactive
C#C[C@]1(O)CC[C@H]2[C@@H]3CCC4=CC(=O)CC[C@]4(C)[C@H]3CC[C@@]21C | -5.39% and -1.95% | 4.32% | inactive | inactive | inactive | inactive | inactive | inactive | inactive | inactive | inactive | inactive | inactive | inactive | – | – | inactive | inactive
CCCCCCC(=O)CCCCCC/C=C/C[C@@H](O)[C@H](O)[C@@](N)(CO)C(=O)O | 4.21% and -11.8% | 0.482% | inactive | inactive | inactive | inactive | inactive | inactive | inactive | inactive | inactive | inactive | inactive | inactive | – | – | inactive | inactive
